# Bioassay records from PubChem BioAssay.
# Gli-Sufu block – Gli-Sufu pathway antagonists, primary screen, luciferase luminescence, Sufu-KO-LIGHT cells, uHTS; Sufu-KO-LIGHT fibroblasts, Gli luciferase reporter luminescence; inhibition, % at 5 µM; AID 588413, 2011; 0.74% of 340,000 active;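 active = inhibition above about 55%, limit read from the data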
# 697 NFkB inh – inhibitors of PMA/ionomycin-induced NF-kB reporter, 697 cells, primary screen, B-cell NF-kB inhibitor project, cell-based, luminescence, uHTS; 697 B-cell NF-kB luciferase reporter, 16 h; inhibition, % at 4 µM; 0.33% of 330,000 active; AID 435022, 2010; in the data active = inhibition above about 35%
# SMARCA2 activ – SMARCA2 (BRM) function activators, primary screen, cell-based, luminescence, high throughput. MG213 cells, MMTV-luciferase reporter, dexamethasone, overnight. activation, % at 9.1 µM. 1% of 370,000 active; in the data active = activation above about 7.8%
# Jurkat NFkB inh – inhibitors of induced NF-kB luciferase reporter, primary screen, TCR NF-kB activation inhibitor project, cell-based, luminescence, uHTS | Jurkat, PMA/ionomycin-induced NF-kB luciferase reporter | inhibition, % at 4 µM | 0.53% of 330,000 active | AID 435003, 2010; in the data active = inhibition above about 50%
# esBAF inh – Bmi1 luciferase reporter increase in mESCs, primary screen, esBAF inhibitor project, mouse ES cells, Bmi1 luciferase knock-in, single point; 24 h; 100% = twice the neutral-well signal; reporter increase, % at 12.5 µM; 2% of 350,000 active; in the data active = activation above about 40%; inconclusive = no clear call, values can overlap the other calls;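 also: a rise in the Bmi1 reporter signal indicates esBAF inhibition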
# SMARCA2 conf – SMARCA2 (BRM) function activators, confirmation, cell-based, luminescence, triplicate | shares compounds with SMARCA2 activ | MG213 cells, MMTV-luciferase with dexamethasone, overnight; MG213 cells expressing E1A, Rb sequestered; DMSO wells 0%, reference activator 100% | activation, % at 9.1 µM | 30% of 3,500 active;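 active = activation above its plate's cutoff, the mean activation of tested wells plus 3 SD, cut at about 7.9% in these data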
# VP16 Luc act – GAL4-VP16 luciferase reporter activation, counter-screen for SMARCA2 (BRM) activator project, cell-based, pG5luc, luminescence, high throughput | shares compounds with SMARCA2 activ | HEK293 GAL4-VP16 pG5luc reporter; scaled: DMSO wells 0%, SAHA wells 100% | activation, % at 9.1 µM | 41% of 3,500 active;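 active = activation above the solvent-only control well mean plus 3 SD, averaged across control plates, cut at about 5.2% in these data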
# Numbers stand for hits; – = inactive; ? = inconclusive; · = no result shown; ! = repeats disagree. The list is not random: actives were taken first. Their share in the collection is about 3.3%.
SMILES,Gli-Sufu block,697 NFkB inh,SMARCA2 activ,Jurkat NFkB inh,esBAF inh,SMARCA2 conf,VP16 Luc act
O=C(Nc1ccccc1Cl)c1ccccc1,–,–,8.8,–,·,–,5.6
COc1cccc(C(=O)Nc2ccc3c(c2)C(=O)N(C)C[C@H](OC)[C@@H](C)CN(C(=O)C2CCCC2)[C@@H](C)CO3)c1,·,·,·,·,–,·,·
O=C(N/N=C/C(Cl)=C\c1ccccc1)c1ccco1,–,–,12.3,–,·,–,8.3
O=C1c2nc3cc(-c4ccco4)[nH]n3c(=O)c2CN1C1CCCCC1,–,–,11,–,·,–,–
Oc1cccc(Nc2ncnc3c2oc2ccccc23)c1,–,–,8.3,–,·,12,9.1
CC1(C)OC(=O)C2=C(C[C@@H](CCC(F)(F)F)O[C@H]2c2ccc(F)cc2)O1,·,·,8.2,·,–,–,–
CC(=O)NC(c1cccc(F)c1)c1nc(-c2cc3ccccc3o2)cs1 (configuration not stated),·,·,–,·,–,·,·
COc1ccc(/C=N/Nc2ccc(C(=O)O)cc2)cc1OC,–,–,9.1,–,–,–,13
CC(C)NC(=O)Nc1ccc2c(c1)C(=O)N([C@@H](C)CO)C[C@@H](C)[C@H](CN(C)Cc1ccc3c(c1)OCO3)OCCCC[C@@H](C)O2,·,·,·,·,–,·,·
Cc1ccc(C(=O)Nc2ccc3ccccc3n2)cc1,–,–,–,–,–,·,·
O=C(C[C@H]1C[C@H]2c3cc(NC(=O)Nc4ccccc4)ccc3O[C@H]2[C@H](CO)O1)NCc1ccccn1,·,·,·,·,–,·,·
CCN(CC)CCN1C(=O)c2cccc3cc(N)cc(c23)C1=O,–,–,11,–,–,26,–
C[C@@H]1CN([C@@H](C)CO)C(=O)c2cc(NS(C)(=O)=O)ccc2O[C@@H](C)CCCCO[C@H]1CN(C)C(=O)CCC(F)(F)F,·,·,·,·,–,·,·
CCN(CC)CCN(C(=O)CCS(=O)(=O)c1ccccc1)c1nc2cc(OC)c(OC)cc2s1,–,–,8.7,–,–,–,–
CCOc1ccc(NC(=O)NN2C(C)CCCC2C)cc1 (configuration not stated),–,–,15,–,–,–,–
COc1ccccc1-c1cn(CC[C@H]2CC[C@@H](NS(=O)(=O)c3ccccc3C)[C@H](CO)O2)nn1,·,·,·,·,–,·,·
CCN(CC)c1c(C)nc2ccc(C(=O)N3CCN(C(=O)c4ccco4)CC3)cn12,·,·,9.4,·,–,–,–
CCN1CCN(Cc2ccc(NC(=O)c3cc(NC(=O)C(=O)c4c[nH]c5ccccc45)cc(OC)c3)cc2C(F)(F)F)CC1,–,–,10,–,–,–,–
C[C@@H]1CN([C@H](C)CO)C(=O)Cc2cc(NS(=O)(=O)c3ccc(Cl)cc3)ccc2O[C@@H]1CN(C)Cc1ccncc1,·,·,·,·,–,·,·
Clc1ccc2c(c1)-c1ccccc1C1=NCCN12,·,·,16,·,·,313,–
COc1ccccc1-c1cnc2c(c1)C(=O)N([C@H](C)CO)C[C@@H](C)[C@H](CN(C)C(=O)c1cccnc1)O2,·,·,·,·,–,·,·
COc1cccc(CSc2nc3ccncc3[nH]2)c1,–,–,9.3,–,–,–,7.0
CC1=CC(=O)C(Sc2ccc(C)cc2)=CC1=O,·,·,8.1,·,–,–,6.2
Cc1cc(C)c2[nH]c(=O)c(CN(Cc3cccnc3)C(=S)NCCCN(C)C)cc2c1,–,–,11,–,·,–,–
COc1ccc(CCN(C)C(=O)CCc2nnc(-c3ccccc3)o2)cc1OC,–,–,11,–,·,13,7.3
COc1ccccc1C(=O)NC1CCCCCCC1,–,–,8.0,–,–,–,–
CC(C)OC(=O)N(C)C[C@H]1OCc2ccccc2-c2c(n(C)c3ccccc23)C(=O)N([C@H](C)CO)C[C@H]1C,·,·,·,·,–,·,·
Cn1nc(N)c2ncc(-c3ccc(Cl)cc3)nc21,·,·,9.1,·,–,8.9,7.7
Brc1ccc(/C=C/C=N/Nc2nc3ccccc3s2)cc1,–,–,12.9,–,–,–,8.7
